Assay in all cases: NCI-60 one-dose screen, 48 h (100 = growth as untreated, 0 = no growth, -100 = all killed)
What all share (settings): 10 µM

The test system of test [1] is NCI-H23 lung.
Test [2] concerns NCI-H226 lung.
The test system of test [3] is NCI-H322M lung.
Test [4] concerns HOP-62 NSCLC.
The subject of test [5] is NCI-H460 lung.
In test [6] the test system is HOP-92 NSCLC.
The test system of test [7] is NCI-H522 lung.
In test [8] the test system is A549/ATCC NSCLC.
Test [9] relates to 786-0 renal.
The subject of test [10] is COLO 205 colon.

About 83,000 compounds went through this panel and 20% of them were active in at least one assay; those are over-represented in the sample as a whole.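 For each line, cells grew in 96-well plates with the test compound present at a single concentration for 48 hours.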 Unmarked numbers belong to inactive results. The source made the active and inactive calls. Rule for the calls: active = growth percent below 10; inactive = the rest.

The values below come from PubChem BioAssay (NCI).

Turning to `O=C(CSc1nnc(-c2ccc(Cl)cc2)o1)c1ccccc1`, the growth was 88.7% in test [1]; 96.3% in test [2]; 119% in test [3]; 91.1% in [4]; 105% in test [5]; 107% in test [6]. In addition, the growth in [7] was 78.6%; in [8], 73.2%; in test [9], 92.8%; in [10], 108%.

As to `CCN(CC)CC(O)Cc1ccc(OC)cc1` (stereo not given), the growth in [1] is 108%; in test [2], 99.5%; in [3] it was 121%; in [4], 104%; in [5], 117%; in [6] it was 108%. For the same compound, the growth in test [7] was 97.8%; in test [8] it was 104%; in test [9], 100%; in [10], 109%.

In the case of `FC(F)(F)c1ccc(-c2cnc(Cl)nc2NCc2cc(C(F)(F)F)cc(C(F)(F)F)c2)cc1`, the growth in test [1] was 1.54% (active); in [2] it was 7.69% (active); in [3], 37.8%; in test [4], 33.4%; in test [5] it was 3.48% (active); in test [6], -35.3% (active). The growth is -4.24% (active) in test [7], 15.8% in test [8], 11.5% in test [9] and -51.1% (active) in test [10].

On to `CC(C)OP(=O)(O)c1ncc(-c2ccc(C(F)(F)F)cc2)c(NC2CCCCCC2)n1`, for which the growth in test [1] was 62.6%; in test [2], 74.1%; in test [3], 91.1%; in test [4], 70.5%; in test [5] it was 41.5%; in test [6], 22.8%. The growth is 48.8% in [7], 49.2% in test [8], 81.6% in [9] and 61% in test [10].

Turning to `O=C(NCc1cn(Cc2cccc(Oc3ccccc3)c2)nn1)c1cccnc1Nc1ccccc1`, the growth in [1] is 51.9%; in test [2], 61.5%; in test [3] it was 76.9%; in test [4], 54.8%; in test [5] it was 27%; in test [6], 34.9%. Moreover, the growth in test [7] is 54.5%; in test [8] it was 50.6%; in test [9], 51.4%; in test [10], 69.9%.

In the case of `COc1cc(C(=O)n2nc(N)c3c(C)cc(C)nc32)cc(OC)c1OC`, the growth in [1] was 88.8%; in [2], 92.1%; in test [3], 88.6%; in test [4], 79.3%; in [5], 89.9%; in test [6], 93.5%. The growth in test [7] was 41%; in test [8] it was 55.7%; in test [9] it was 90.4%; in [10], 67.6%.

Turning to `CNC(=O)c1cc(Oc2ccc(NC(=O)Nc3ccc(Cl)c(OC4CCCCC4)c3)c(F)c2)ccn1`, the growth was 21.4% in test [1]; 48.4% in test [2]; 75.8% in test [3]; 70.5% in test [4]; 37.9% in test [5]; 36% in [6]. The growth in test [7] was 9.84% (active); in test [8], 26.6%; in test [9], 90.4%; in [10] it was 33.2%.

`Cc1nc2scc(-c3ccc(Cl)cc3)n2c(=O)c1CCN1CCOCC1`: the growth in test [1] was 101%; in [2] it was 94.6%; in test [3], 89.7%; in test [4], 89%; in test [5], 107%; in test [6], 81.6%. Also, the growth in [7] was 86.8%; in [8] it was 99.6%; in test [9] it was 98.8%; in [10], 99.9%.

As to `COC1OC2COC(c3ccccc3)OC2C(=O)C1NC(=O)c1ccccc1` (stereo not given), the growth is 100% in test [1]; 106% in test [2]; 106% in [3]; 86.9% in [4]; 97.2% in [5]; 79.3% in test [6]. In addition, the growth is 95.2% in test [7], 105% in [8], 109% in test [9] and 97.2% in test [10].

In the case of `O=C(NC1CCCC1)c1ccc(N2CCC(NCc3cccc(C(F)(F)F)c3)CC2)cc1`, the growth is 93.5% in [1]; 84.6% in test [2]; 89.1% in test [3]; 77.4% in test [4]; 99.5% in test [5]; 52.7% in [6]. Moreover, the growth in [7] is 93.6%; in test [8], 93%; in test [9], 84.3%; in [10], 8.68% (active).

In the case of `O=C(CCl)N1c2ccccc2Sc2ccc3ccccc3c21`, the growth was -76.5% (active) in test [1]; 34.4% in test [2]; 65.9% in test [3]; -77.8% (active) in test [4]; -35.4% (active) in [5]; -78.3% (active) in test [6]. Further, the growth in test [7] was -81.1% (active); in [8], 38%; in test [9], -62.8% (active); in [10], -76.3% (active).

With `OC(CNC1CCCC1)Cn1c2ccccc2c2ccccc21` (stereo not given), the growth in [1] was 31%; in test [2] it was 99.5%; in test [3], 51%; in [4], 50.1%; in test [5] it was 8.53% (active); in test [6] it was 26.2%. The growth was 27.7% in [7], 11.1% in test [8], 9.8% (active) in test [9] and -66.2% (active) in test [10].

For the compound `COc1cc(Nc2ccnc(N3CCN(c4ccnc5cc(Cl)ccc45)CC3)n2)cc(OC)c1`, the growth in [1] was 9.65% (active); in test [2] it was 9.15% (active); in [3], 23.2%; in [4], 9.41% (active); in test [5], 6% (active); in [6], -16.6% (active). For the same compound, the growth was -23.2% (active) in test [7], 7.47% (active) in test [8], -17.9% (active) in [9] and -10.7% (active) in test [10].

Turning to `COc1cc(-c2nc(-c3nnc(-c4cccnc4)o3)c3ccccn23)cc(OC)c1OC`, the growth in [1] was 101%; in test [2], 86%; in test [3], 101%; in test [4], 102%; in [5] it was 109%; in test [6], 100%. Moreover, the growth in test [7] was 94.7%; in [8] it was 93.9%; in test [9], 89.1%; in test [10] it was 119%.
